PubChem BioAssay (NCATS)
Results filed as inconclusive are left out. A call without a number means that no potency is given here. Unmarked numbers belong to inactive results. The source made the active and inactive calls. Calls come from the whole dose curve.

Columns and labels:
[1] = Primary qHTS for Huh7 cytotoxicity: counterscreen for inhibitors of MERS-S pseudotyped particle cell entry (AID 1479147)
[2] = Primary qHTS for inhibitors of MERS-S pseudo-typed particle cell entry (AID 1479149); note: nearly all actives have a fitted effect of over 60% in size; note: potency is the fitted concentration of half-maximal effect
[3] = Primary qHTS for Vero E6 cytotoxicity: counterscreen for inhibitors of SARS-S pseudo-typed particle cell entry (AID 1479150)

Row | SMILES | Potency [1] | Potency [2] | Potency [3] | activity change, negative = cytotoxicity [1] | outcome [2] | activity change, negative = cytotoxicity [3]
1 | COc1cc(NS(=O)(=O)c2ccc(N)cc2)ncn1 | inactive | inactive | inactive | – | – | –
2 | CCCCN1CCCC[C@H]1C(=O)Nc1c(C)cccc1C | inactive | inactive | inactive | – | – | –
3 | CN(C)CCOC(c1ccccc1)c1ccc(Br)cc1 (stereo unspecified) | inactive | inactive | inactive | – | – | –
4 | CN(C)CCN1C(=O)c2ccccc2N(C)c2ccccc21 | inactive | inactive | inactive | – | – | –
5 | O=C(O)c1ccccc1Nc1cc(Cl)ccc1C(=O)O | inactive | inactive | inactive | – | – | –
6 | NS(=O)(=O)c1cc2c(cc1Cl)CN(C1CCCCC1)C2=O | inactive | inactive | inactive | – | – | –
7 | CN(C)[C@@H](CCOc1cccc2ccccc12)c1ccccc1 | inactive | 20 µM (active) | inactive | – | – | –
8 | O=S(=O)(c1cccc2cnccc12)N1CCCNCC1 | inactive | inactive | inactive | – | – | –
9 | CCOCCn1c(N2CCCN(C)CC2)nc2ccccc21 | inactive | inactive | inactive | – | – | –
10 | Cc1cc(C(C)(C)C)cc(C)c1CC1=NCCN1 | inactive | inactive | inactive | – | – | –
11 | COc1ccc(C(Cl)=C(c2ccc(OC)cc2)c2ccc(OC)cc2)cc1 | inactive | inactive | inactive | – | – | –
12 | CCOC(=O)c1cc(=O)c2c(OCC(COc3cccc4oc(C(=O)OCC)cc(=O)c34)OC(=O)[C@@H](N)CCCCN)cccc2o1 | inactive | inactive | inactive | – | – | –
13 | CCOc1ccccc1O[C@H](c1ccccc1)[C@H]1CNCCO1 | inactive | inactive | inactive | – | – | –
14 | CC(=O)OCC(=O)NCCCOc1cccc(CN2CCCCC2)c1 | inactive | inactive | inactive | – | – | –
15 | C=CCc1ccccc1OCC(O)CNC(C)C (stereo unspecified) | inactive | inactive | inactive | – | – | –
16 | CCOC(=O)OCC/C(SC(=O)OCC)=C(\C)N(C=O)Cc1cnc(C)nc1N | inactive | inactive | inactive | – | – | –
17 | C#C[C@]1(O)CC[C@H]2[C@@H]3CCC4=CC(=O)CCC4=C3C=C[C@@]21CC | inactive | inactive | inactive | – | – | –
18 | O=c1oc2c(O)c(O)cc3c(=O)oc4c(O)c(O)cc1c4c23 | inactive | inactive | inactive | – | – | –
19 | C[C@@H](C1=C(CCN(C)C)Cc2ccccc21)c1ccccn1 | inactive | inactive | inactive | – | – | –

Row | SMILES | Potency [1] | Potency [2] | Potency [3] | activity change, negative = cytotoxicity [1] | outcome [2] | activity change, negative = cytotoxicity [3]
20 | O=c1[nH]c(=O)n([C@H]2C[C@H](O)[C@@H](CO)O2)cc1C(F)(F)F | inactive | 10 µM (active) | inactive | – | – | –
21 | COc1ccnc2c1CCCCC2S(=O)c1nc2ccccc2[nH]1 (stereo unspecified) | inactive | inactive | inactive | – | – | –
22 | CCOc1ccccc1C(N)=O | inactive | inactive | inactive | – | – | –
23 | Cc1ccc(N(CC2=NCCN2)c2cccc(O)c2)cc1 | inactive | inactive | inactive | – | – | –
24 | Cc1ccc(/C(=C\CN2CCCC2)c2ccccn2)cc1 | inactive | inactive | inactive | – | – | –
25 | CN(C)CCN(Cc1ccccc1)c1ccccn1 | inactive | inactive | inactive | – | – | –
26 | COC(=O)C1=C(C)NC(C)=C(C(=O)OC)C1c1ccccc1[N+](=O)[O-] | inactive | inactive | inactive | – | – | –
27 | CCOc1ccc(C(=O)OCCN(CC)CC)cc1 | inactive | inactive | inactive | – | – | –
28 | CCOC(=O)[C@H](CCc1ccccc1)N[C@@H](C)C(=O)N1C(=O)N(C)C[C@H]1C(=O)O | inactive | inactive | inactive | – | – | –
29 | CCN1C(=O)c2ccccc2C1Nc1ccc(OCCN2CCCCC2)cc1 (stereo unspecified) | inactive | inactive | inactive | – | – | –
30 | CCN[C@@H]1C[C@H](N)[C@@H](OC2OC(CN)=CCC2N)[C@H](O)[C@H]1O[C@H]1OC[C@](C)(O)[C@H](NC)[C@H]1O (stereo partly specified) | – | – | – | -16.5% [at 0.573 µM] | inactive [at 0.573 µM] | -4.98% [at 0.573 µM]
31 | C=C1c2cccc(O)c2C(O)=C2C(=O)[C@]3(O)C(O)=C(C(N)=O)C(=O)[C@@H](N(C)C)[C@@H]3[C@@H](O)[C@H]12 | inactive | inactive | inactive | – | – | –
32 | CCCCNc1ccc(C(=O)OCCN(C)C)cc1 | inactive | inactive | inactive | – | – | –
33 | CCOC(=O)[C@H](CCc1ccccc1)N[C@@H](C)C(=O)N(CC(=O)O)C1Cc2ccccc2C1 | inactive | inactive | inactive | – | – | –
34 | CN(Cc1cc(Br)cc(Br)c1N)C1CCCCC1 | inactive | inactive | inactive | – | – | –
35 | CN1CCN(C2=Nc3ccccc3Sc3ccc(Cl)cc32)CC1 | inactive | inactive | inactive | – | – | –
36 | CCc1ccc(C(=O)C(C)CN2CCCCC2)cc1 (stereo unspecified) | inactive | inactive | inactive | – | – | –
37 | COc1ccc2cc3[n+](cc2c1OC)CCc1cc2c(cc1-3)OCO2 | inactive | 12.6 µM (active) | inactive | – | – | –
